Source: PubChem
Pf growth 48h = inhibits P. falciparum growth in the first generation, 48 h; P. falciparum luciferase growth in erythrocytes, 48 h; hit rate 5.9% among 310,000; Potency, µM (top dose mostly 28.7 µM), actives largely listed as inhibitors; AID 504832
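Luminescence readout; reporter = integrated firefly luciferase in P. falciparum. RBC culture at 2% hematocrit, 0.1% parasitemia final, 37 C/5% CO2; decreased signal taken as growth inhibition.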
CHX counter = counter-screen for Shiga toxin inhibitors: cycloheximide protein synthesis inhibition | hit rate 12% among 300,000 | cell reporter, cycloheximide protein synthesis inhibition counterscreen | max response, %; in the data active = max response mostly above about 13%, no sharp cut-off; inactive = mostly below about 14%; also: read at 38.3 µM for the half of the compounds with a filed dose
HCMV antiviral = blocks human cytomegalovirus replication; HFF cells, HCMV-luciferase reporter, 72 h; hits give low values; activity change, negative = inhibition, % at 57.5 µM; hit rate 4.5% among 410,000; in the data active = activity change below about -60%; inconclusive = no clear call, values can overlap the other calls; inactive = above about -39%
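Luciferase read-out from HCMV-luciferase-infected HFFs (MOI 1 PFU/cell) 72 h post infection at 37C; compounds added after 16 h cell attachment; activity normalized between buffer-only basal and Salinomycin (10uM) inhibitor controls.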
Shiga toxin inh = Shiga toxin inhibition; Vero cells, Shiga toxin protein synthesis inhibition reporter; inhibition, % at 38.7 µM; hit rate 9.2% among 290,000; AID 2315; in the data active = inhibition mostly above about 28%, no sharp cut-off; inactive = mostly below about 43%
HCV inh = inhibitors of hepatitis C virus infection; Potency, µM (doses to about 41.8 µM), hits mostly inhibitors; hit rate 3.4% among 340,000; Huh7.5.1 HCVcc-Cre infection, luciferase reporter, 44 h
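Cells (1,000/well) were plated 4 h before compound, then infected with HCVcc-Cre virus (~0.5 moi). After 44 h further culture, infection was read as luciferase luminescence following a 15 min substrate incubation at room temperature.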
Pf growth 96h = inhibits malaria parasite growth, 96 h | hit rate 6.9% among 320,000 | Potency, µM (highest dose often 28.7 µM), hits mostly inhibitors | P. falciparum luciferase reporter growth, 96 h | AID 504834
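P. falciparum expressing integrated firefly luciferase grown in erythrocytes (2% hematocrit, 0.05% parasitemia final) with compounds for 96 hours at 37 C, 5% CO2. Growth inhibition read as loss of luminescence after adding luciferase detection reagent.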
A number is an active result; – = inactive; ? = inconclusive; · = no result given; [ ] = dose if it differs, or a comment. Rows were chosen to be rich in hits. Some 21% of all compounds tested hit in one or more screens of this group. Unless noted, calls follow the shape of the dose curve; as a rule, active = well fitted inhibition curve with a large enough effect; inconclusive = small, poorly fitted or top-dose-only effect, or another doubt; inactive = no such curve, though single readings can be large or run the other way.

SMILES	Pf growth 48h	CHX counter	HCMV antiviral	Shiga toxin inh	HCV inh	Pf growth 96h
Cc1ccc(-c2ccc(CN3C(CC(C)C)C(=O)N(Cc4cn(Cc5ccco5)nn4)CCS3(=O)=O)cc2)cc1 (configuration not stated)	·	·	–	·	·	·
COCCCn1c(SCC(=O)N2CCCC(C)C2)nnc1-c1ccco1 (configuration not stated)	–	–	–	–	–	0.59µM
CCOC(=O)C1CCCCN1Cc1cccc(OCc2ccccc2)c1 (configuration not stated)	–	–	–	–	–	13µM
O=C1NC2(CCCCCC2)N=C1c1ccc(F)cc1	·	–	–	–	–	·
O=C(Nc1ccccc1C(=O)O)c1cccc(S(=O)(=O)N2CCCC2)c1	·	·	–	·	·	·
Cc1cc(NC(=O)c2cccs2)no1	–	33	–	57	–	–
Cc1ccc(-n2c(=O)c3c(c4cc(C)ccc4n3C)n(CC(=O)c3ccc(Cl)cc3)c2=O)cc1	·	·	–	·	·	·
CCCN1Cc2cccc(C(=O)Nc3ccc4c(c3)OCO4)c2C1=O	–	–	–	–	?	–
CN(C)S(=O)(=O)c1ccc2c(c1)N(CC(=O)N1CCN(c3ccccc3F)CC1)CCS2	·	·	–	·	·	·
CCC1=Nc2cc(C(=O)O)ccc2Sc2ccccc21	–	–	–	–	–[8.37 µM]	?
O=C(CN1C(=O)NC2(CCCCCC2)C1=O)N1CCN(c2ccccc2)CC1	?	·	–	·	–	?
O=C(c1cccnc1)N1CCC2CC1c1c(Cl)cccc12 (configuration not stated)	·	·	–	·	·	·
COc1ccc(C(=O)c2c(C)c3ccccc3n2CC(O)CNC(C)C)cc1 (configuration not stated)	12µM	–	–	–	?	?
Cc1cc(NC(=O)c2ccc3[nH]c(C)c(C)c3c2)ccn1	2.6µM	–	–	52	2.5µM	2.6µM
NC(=O)c1cc2c(s1)-c1cc(Cl)ccc1SC2	–	20.0	–	–	?	–
CC(=C/C(=O)O)/C=C/c1ccc(Cl)o1	–	50.3	–	78.1	–	–
CCNC(=O)c1ccccc1NC(=O)c1cccc(S(=O)(=O)N2CCC(C)CC2)c1	?	–	?	–	10µM	–
Cc1ccc(NC(=O)Cc2n[nH]c(=O)c3ccccc23)cc1S(=O)(=O)N1CCCCCC1	?	·	-69	·	10µM	?
Cc1cc(F)ccc1Nc1nc2ccc(Cl)cc2n2cnnc12	·	·	–	·	·	·
O=C(O)c1ccc2c(c1)C(=O)N([C@H](Cc1ccc(Cl)cc1)C(=O)O)C2=O	?	–	·	–	·	–
CCOC(=O)C1CCCN(CCCc2ccccc2)C1 (configuration not stated)	–	–	–	–	–	3.3µM
CNC(=O)c1ccccc1NC(=O)c1cccc(S(=O)(=O)N2CCCCC2)c1	?	–	–	–	–	2.94µM
C=CCNC(=O)c1ccc([N+](=O)[O-])c(Cl)c1	–	–	–	–	–	?
Cc1ccc(C(=O)NCCNc2ncc(C(F)(F)F)cc2Cl)cc1[N+](=O)[O-]	?	–	–	–	–	7.4µM
CCOc1ccc(CNC(=O)CCS(=O)(=O)Cc2ccccc2C)cc1OC	?	–	?	–	–	9.3µM
SMILES	Pf growth 48h	CHX counter	HCMV antiviral	Shiga toxin inh	HCV inh	Pf growth 96h
CC(C)(C)c1ccc(OCC(=O)Nc2ccc(C(=O)Nc3ccccc3C(=O)O)cc2)cc1	–	–	–	–	–	–
COc1cc(/C=C2\SC(=S)N(CCC(=O)Nc3ccccc3O)C2=O)cc(OC)c1OC	?	–	-69	–	?	13µM
CC(C)=NOc1cc(NC(=O)CCl)cc([N+](=O)[O-])c1	?	–	-83	–	25µM	?
Cc1cc(C)cc(NC(=O)C2CCCN(c3cnccn3)C2)c1 (configuration not stated)	·	·	–	·	·	·
CNC(=O)c1cc(NC(=O)CCn2nc(-c3ccccc3)c3ccccc3c2=O)ccc1OC	2.08µM	–	–	–	–	0.828µM
COc1ccc(/C=C/C(=O)NCCSCc2ccco2)cc1	–	17	–	–	–	9.3µM
Cc1ccc(-c2nn3cnnc3c3ccccc23)cc1	–	–	–	–	–	–
CSc1nc2ncc(-c3ccsc3)c(N)n2n1	–	48.8	–	62.2	–	–
CN(Cc1ccccc1)C(=O)c1ccc(NC(=O)Cc2ccc(NC(=O)C3CCCN(C(=O)CCc4ccccc4)C3)cc2)cc1 (configuration not stated)	·	·	-67	·	2.2µM	·
COC(=O)c1cc(OC(C)C)ccc1NC(=O)[C@@]1(Sc2ccc(OC)cc2)CC(=O)N[C@@H]1c1ccc(OC)cc1	·	·	–	·	·	·
COCCNc1nnc(SCC(=O)NC(=O)c2ccccc2)s1	–	·	–	·	–	–
Cc1cccn2cc(CSc3nnc(Nc4ccc(C(C)C)cc4)s3)nc12	?	–	–	–	?	?
COc1ccc(-c2[nH]c3ccccc3c2SCCNC(=O)c2ccccc2)cc1	–	–	–	–	13µM	?
CNCCC=C1c2ccccc2CCc2ccccc21	11µM	–	–	–	–[8.37 µM]	9.5µM
CC(=O)c1cccc(N=Nc2c(C)[nH]c3ccccc23)c1	–	49.6	–	93.3	?	?
CC(=O)Nc1ccc(S(=O)(=O)Nc2ccc(N3CCOCC3)cc2)cc1	–	–	–	–	–	·
Cc1ccc(C(=O)Nc2ccc(N3CCN(C)CC3)cc2)c(Cl)c1	–	42	–	62	–	10µM
CCSc1nnc(-c2c[nH]c3ccccc23)o1	–	43.7	·	87.9	?	–
COc1ccc(-c2ccc(C(=O)NCC(C)C)c3occc23)c(C)c1	·	·	–	·	·	·
CCC(=O)Nc1cc(Cl)ccc1N1CCN(C(=O)CC)CC1	?	–	–	–	–	–
COc1cccc2c1CCCC2CCCN1CCN(C2CCCCC2)CC1 (configuration not stated)	·	–	·	–	·	·
C[N+]1(C)CC[C@H](OC(=O)[C@@](O)(c2ccccc2)C2CCCC2)C1	–	–	–	–	–	–
Cc1ccc(-c2nnc(-c3ccc(Br)cc3)o2)o1	–	18	–	27	–	2.6µM
COC(=O)c1c(NC(=O)c2cccc(N3C(=O)CCC3=O)c2)sc2c1CCN(C(C)=O)C2	–	–	–	–	–	9.3µM
O=C(NCc1ccncc1)c1cc(-c2ccc(Cl)cc2)oc1C(F)(F)F	–	–	–	–	11.2µM	–
CC1(C)C2CCC1(C)C(Nc1ccccc1)C2 (configuration not stated)	–	–	–	–	–	?
Cc1[nH]n(C(N)=S)c(=O)c1N=Nc1cccc(Cl)c1	·	32	–	60	–	–
O=S1(=O)N=C2CCCCCN2C(c2ccc(Br)cc2)N1 (configuration not stated)	–	–	–	–	–	?
